Several values for one entry are separate records, joined by “and”; a condition that tells them apart may be missing. Equal entries are not always repeated. Results filed as inconclusive are left out. Activity calls are given as the source filed them. Unless noted, calls follow the shape of the dose curve; as a rule, active = well fitted curve in either direction with a large enough effect (not every such curve was filed as active); inconclusive = small, poorly fitted or top-dose-only effect, or another doubt; inactive = flat fitted curve, though single readings scatter. Some results are limits rather than exact numbers.

Experiment [1] in a line: AP1 Signaling Pathway (AID 357).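 Also: ME-180 reporter cells stimulated with EGF at its EC50 level; % is scaled to controls: 0 for no effect and ±100 for the full control effect.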 The settings on record: ME-180 AP-1-bla reporter, EGF-induced, beta-lactamase ratio, 5 h. The method, boiled down:
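In this screen, ME-180 cells in Opti-MEM with 0.5% dialyzed FBS received EC50 EGF and compound titrations for 5 h. AP-1 reporter beta-lactamase was detected via CCF4 ratio, giving AC50 for positive and negative modulators.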

Experiment [2] addresses Cytochrome P450 1A2 (Homo sapiens) (UniProt P05177). Description: p450-cyp1a2 (AID 410; calls by dose curve;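 also: -100% = full effect of reference inhibitor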). Conditions: recombinant CYP1A2, luciferin-ME demethylation, luminescence; series mostly up to 57 µM. In short, it runs like this: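 Luminescent readout of luciferin formed from Luciferin-ME by human CYP1A2; data normalized against complete inhibition by 57 uM furafylline. Enzyme 20nM, substrate 100uM at Km, 100mM KPO4 buffer, 60 min reaction at room temperature.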

The nature of experiment [3]: NFAT Signaling Pathway (AID 444).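 Also: carbachol stimulus at about its EC50 of 1 µM final; % is scaled to controls: 0 for no effect and ±100 for the full control effect.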 The settings on record: Jurkat NFAT-bla M1, carbachol, beta-lactamase ratio, 5 h. The method, boiled down: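 Jurkat cells with NFAT-driven β-lactamase reporter and co-expressed M1 receptor, stimulated with carbachol (final 1 uM, ~EC50), compound titration, 5 h at 37 °C. CCF4 loaded 1 h at RT; 460/530 nm ratio gave %activity and AC50.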

A short description of experiment [4]: Stat Signaling Pathway (AID 446).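 Also: ME-180 cervical cancer cells given 40 pM IL-6 alongside compound; SIE-controlled beta-lactamase reporter measured as 460/530 nm FRET emission ratio; % is scaled to controls: 0 for no effect and ±100 for the full control effect.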 The settings on record: ME-180 SIE beta-lactamase reporter, IL-6 stimulated, 5 h. The method, boiled down:
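Screening format detects activators and inhibitors alike: ME-180 SIE-bla cells stimulated at 40 pM IL-6 for 5 hrs with compound, then dual-emission beta-lactamase read at 405 nm excitation.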

In experiment [5] the target is Mitogen-activated protein kinase 10 (Mus musculus) (UniProt Q61831). Briefly: JNK3 AlphaScreen Assay (AID 530).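 Also: kinase came from lysate of stimulated human HepG2 cells; signal reports phosphorylation of biotinylated GST-cJun 1-79 at Ser73 with 10 µM ATP; % is scaled to controls: 0 for no effect and ±100 for the full control effect.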 Conditions: JNK3 lysate, c-Jun phosphorylation; series mostly up to 57.1 µM. In short, it runs like this:
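Pre-activated (IL-1β/TNFα) JNK3 in HepG2 lysates phosphorylates biotin-GST-cJun(1-79), 10 uM ATP; anti-phospho-cJun(Ser73) AlphaScreen read at room temperature, pH 7.6 Tris buffer. Compounds pre-incubated 15 min as titrations.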
A general note: Alpha assays give light when donor and acceptor beads are brought close together.

Experiment [6] has as its target 3',5'-cyclic-AMP phosphodiesterase 4B (Homo sapiens) (UniProt Q07343). Briefly: qHTS Assay for Inhibitors of PDE-IV (AID 607; active = well fitted activation curve with a large enough effect in the main read-out, with a control signal flat, not every such curve was filed as active; also: % of control where 0% means no effect). Conditions: HEK293 ACTOne CNG channel cells, membrane potential fluorescence; series mostly up to 22.9 µM. In short, it runs like this: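 The readout is membrane depolarisation from a cAMP-sensing CNG channel, detected with a potential dye at ex 535/em 590. Cells were HEK293-derived (endogenous PDE-IV) at 1000 cells/well, titrated up to 22.9 uM final.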
(Quantitative high-throughput screening tests each substance at several concentrations.)

Experiment [7] has as its target Guanine nucleotide-binding protein G(i) subunit alpha-1 (Homo sapiens) (UniProt P63096). Description: qHTS Assay for Inhibitors of RGS12 GoLoco Motif Activity (Green Fluorophore) (AID 879; active = well fitted curve in the direction sought with a large enough effect; an effect the other way counts as inactive or inconclusive;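 also: 0% = labeled peptide with Gαi1 and full inhibition = labeled peptide alone without protein; negative values mean loss of peptide binding seen as reduced polarization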). The settings on record: Galphai1/FITC-RGS12 GoLoco peptide, fluorescence polarization; series mostly up to 57.1 µM. The method, boiled down: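 Fluorescence polarization assay: 50 nM Gαi1 with 10 nM FITC-labeled RGS12 GoLoco peptide in 10 mM Tris pH 7.5, 150 mM NaCl, 0.1 mM GDP, 0.05% NP40, 10 min at room temperature with compound.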

The target of experiment [8] is Pyruvate kinase (Leishmania mexicana) (UniProt Q27686). Description: qHTS Validation Assay for Inhibitors of Leishmania Mexicana Pyruvate Kinase (AID 945; active = well fitted curve in the direction sought with a large enough effect; an effect the other way counts as inactive or inconclusive;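 also: 0% = DMSO only neutral control wells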). Conditions: purified L. mexicana pyruvate kinase, enzyme activity, E451W mutant enzyme; series mostly up to 57.5 µM. The method, boiled down: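 The enzyme is a highly purified E451W mutant of LmPYK used at 0.2 nM. It converts 0.5 mM PEP and 0.1 mM ADP over 1 h at room temperature; product ATP is quantified by luciferase luminescence relative to DMSO controls.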
Sequence of Pyruvate kinase (Leishmania mexicana) (Q27686 2-499 E452W): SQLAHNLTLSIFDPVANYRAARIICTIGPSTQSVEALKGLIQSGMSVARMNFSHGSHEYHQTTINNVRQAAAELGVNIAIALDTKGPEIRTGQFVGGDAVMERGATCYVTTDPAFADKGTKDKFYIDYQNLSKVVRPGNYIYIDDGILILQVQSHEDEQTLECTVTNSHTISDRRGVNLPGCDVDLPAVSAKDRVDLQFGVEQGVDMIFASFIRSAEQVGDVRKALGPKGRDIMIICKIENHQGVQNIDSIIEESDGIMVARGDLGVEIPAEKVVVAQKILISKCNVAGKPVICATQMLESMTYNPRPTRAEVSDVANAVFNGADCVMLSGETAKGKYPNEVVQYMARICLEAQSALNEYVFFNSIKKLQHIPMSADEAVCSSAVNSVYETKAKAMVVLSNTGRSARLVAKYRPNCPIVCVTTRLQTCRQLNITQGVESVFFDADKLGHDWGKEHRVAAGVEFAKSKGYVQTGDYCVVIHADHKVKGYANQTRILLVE

The target of experiment [9] is Pyruvate kinase PKM (Homo sapiens) (UniProt P14618). Description: qHTS Assay for Activators of Human Muscle Pyruvate Kinase (AID 954; active = well fitted curve in the direction sought with a large enough effect, not every such curve was filed as active;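 also: 0% = uninhibited enzyme and -100% = no enzyme or full thiadiazolimine inhibition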). The settings on record: purified human muscle pyruvate kinase, luciferase-coupled luminescence, 1 h; series mostly up to 57.5 µM. The method, boiled down:
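Reaction: 0.1 nM purified PKM2 with 0.5 mM phosphoenolpyruvate and 0.1 mM ADP, room temperature, 1 h. Readout: luciferase-based ATP luminescence after stop reagent. Activators judged against a 0.3 nM enzyme column.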

In experiment [10] the target is alpha-glucosidase (Oryza sativa, rice) (UniProt Q653V4). Description: Counterscreen for Glucocerebrosidase Inhibitors: qHTS Assay for Rice alpha-Glucosidase at pH 5.0 (AID 997; active = well fitted curve in the direction sought with a large enough effect; an effect the other way counts as inactive or inconclusive;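 also: 0% = full activity with enzyme and -100% = basal without enzyme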). Conditions: rice alpha-glucosidase enzyme activity; series mostly up to 76.9 µM. In short, it runs like this:
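Rice alpha-glucosidase (4 nM final) with 400 uM 4-methylumbelliferyl-alpha-D-glucopyranoside in citrate buffer pH 5.0, 20 min at room temperature, stopped at pH 10; fluorescence 365/440 nm, compounds 0.7 nM–77 uM, AC50 from Hill fits.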
In general terms: A counterscreen serves to expose hits that act by an unwanted route or on another target.

Experiment [11] can be described thus: qHTS Assay for Lipid Storage Modulators (AID 1519; calls by dose curve). The settings on record: Drosophila S3 cells, BODIPY lipid droplet/cell ratio, laser cytometry, cells loaded with oleic acid; for activity change, negative = inhibition: at 25.7 µM (top of the series). The method, boiled down: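 Cells seeded at 5,000 per well were treated with compounds over a concentration series and loaded with oleic acid (400 uM, as added). Lipid droplet fluorescence (488 nm excitation, 500-530 nm channel) was read by laser-scanning cytometry and normalized to 20 uM Triacsin C.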

The target of experiment [12] is Ubiquitin carboxyl-terminal hydrolase 1 (Homo sapiens) (UniProt O94782). Description: Inhibitors of USP1/UAF1: Pilot qHTS (AID 504865; active = well fitted curve in the direction sought with a large enough effect; an effect the other way counts as inactive or inconclusive;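 also: rhodamine fluorescence freed from ubiquitin-rhodamine substrate followed over time; top concentration of the series differs between compounds; % is scaled to controls: 0 for no effect and ±100 for the full control effect; nearly all actives have a fitted effect of over 35% in size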). Conditions: purified USP1/UAF1, Ub-rhodamine cleavage fluorescence; series mostly up to 54.9 µM. The method, boiled down:
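Enzyme-free wells gave the negative control, while test wells held 1nM USP1/UAF1 preincubated with compound for 15 min at room temperature. Ub-Rho at 150nM final started the reaction, and fluorescence at 480/540 nm was recorded kinetically.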

The target of experiment [13] is Glucocorticoid receptor (Homo sapiens) (UniProt P04150). Description: GR-GFP Redistribution (AID 450;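 active = compounds whose dose series gives a full or clear partial fitted curve of increased nuclear translocation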; also: potency is read from the fitted curve at half-maximal effect). Conditions: U2OS GR-GFP nuclear translocation, laser cytometry, 2 h.
Sequence of Glucocorticoid receptor (Homo sapiens) (P04150 whole entry, looked up, the tested form may be a part): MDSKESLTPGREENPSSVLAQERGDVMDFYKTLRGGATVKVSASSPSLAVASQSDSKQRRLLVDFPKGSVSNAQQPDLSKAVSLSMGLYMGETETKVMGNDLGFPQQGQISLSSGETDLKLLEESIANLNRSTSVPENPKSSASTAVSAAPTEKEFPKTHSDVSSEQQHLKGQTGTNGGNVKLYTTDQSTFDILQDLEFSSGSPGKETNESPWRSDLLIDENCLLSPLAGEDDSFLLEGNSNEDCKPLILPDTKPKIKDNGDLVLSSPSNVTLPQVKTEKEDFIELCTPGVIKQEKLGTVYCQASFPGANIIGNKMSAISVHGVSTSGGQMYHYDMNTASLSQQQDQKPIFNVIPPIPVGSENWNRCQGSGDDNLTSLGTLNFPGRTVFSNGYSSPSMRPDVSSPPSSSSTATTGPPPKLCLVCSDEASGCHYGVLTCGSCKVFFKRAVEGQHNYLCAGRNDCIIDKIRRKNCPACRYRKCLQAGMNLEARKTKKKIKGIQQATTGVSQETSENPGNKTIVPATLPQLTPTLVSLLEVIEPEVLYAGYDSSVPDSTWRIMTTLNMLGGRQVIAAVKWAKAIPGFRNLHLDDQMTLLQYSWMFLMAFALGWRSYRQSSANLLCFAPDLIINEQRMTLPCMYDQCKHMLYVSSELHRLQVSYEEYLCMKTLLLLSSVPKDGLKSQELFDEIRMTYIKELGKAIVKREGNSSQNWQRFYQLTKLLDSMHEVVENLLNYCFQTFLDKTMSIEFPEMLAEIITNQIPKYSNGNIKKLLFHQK
Experiment [14] has the same target. Description: GR-EFC Redistribution (AID 451; calls by dose curve; also: potency is read from the fitted curve at half-maximal effect). The settings on record: CHO-K1 GR-EFC translocation, beta-gal luminescence, 2 h. The method, boiled down: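 CHO-K1 cells expressing nuclear EA and GR-ED fragments of b-gal; compounds titrated up to 46 uM final, 2 h at 37 C. GR nuclear translocation read as complemented b-gal luminescence after 1 h RT detection.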

Experiment [15] has as its target ATP-dependent 6-phosphofructokinase (Trypanosoma brucei brucei) (UniProt O15648). Description: qHTS Assay to Find Inhibitors of T. brucei phosphofructokinase: hit validation (AID 492961; active = well fitted curve in the direction sought with a large enough effect; an effect the other way counts as inactive or inconclusive). Conditions: T. brucei PFK, ADP-Glo luminescence; series mostly up to 24.3 µM. In short, it runs like this: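 Inhibition of parasite PFK is measured as reduced ADP formation, quantified via luciferase after ATP depletion. Assay used 0.1 mM ATP, 0.5 mM F6P, 1.25 nM enzyme, 45 min incubation.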

For experiment [16], the target named is Luciferin 4-monooxygenase (Photinus pyralis) (UniProt P08659). Briefly: Biochemical firefly luciferase enzyme assay for NPC (AID 624030; active = well fitted curve in the direction sought with a large enough effect; an effect the other way counts as inactive or inconclusive;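 also: purified P. pyralis luciferase at 10 nM with luciferin and ATP substrate; 0% = DMSO and -100% = full luciferase inhibition by PTC124 control; nearly all actives have a fitted effect of over 70% in size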). Conditions: purified P. pyralis luciferase, luminescence, 5 min; series mostly up to 58.6 µM. In short, it runs like this:
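Purified P. pyralis luciferase at 10 nM in 50 mM Tris Acetate (final), luminescence read within 5 minutes of enzyme addition to compounds. Activity normalised to PTC124 versus DMSO; concentration-response curves classed by r2, magnitude and activity.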

A short description of experiment [17]: qHTS profiling for inhibitors of Plasmodium falciparum proliferation (AID 504749; active = well fitted curve in the direction sought with a large enough effect; an effect the other way counts as inactive or inconclusive;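 also: 0% = DMSO vehicle and full inhibition = artemisinin control; nearly all actives have a fitted effect of over 60% in size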). The settings on record: P. falciparum in erythrocytes, SYBR Green DNA, 72 h, at 28.7 µM (top of the series). The method, boiled down: (§1)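 P. falciparum-infected erythrocytes (0.3% parasitemia, 2.5% hematocrit) incubated with compound 72 h at 37 C, 5% CO2. Parasite DNA detected by SYBR Green after lysis, overnight at room temperature; normalised to 0.29 uM artemisinin and DMSO.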

The next experiment concerns AS120. The description is as above. Conditions: P. falciparum in erythrocytes, SYBR Green DNA, 72 h; series mostly up to 28.7 µM. The method, boiled down:
as §1

Another experiment has as its system CP238. Described as above. Conditions: P. falciparum in erythrocytes, SYBR Green DNA, 72 h; series mostly up to 12.8 µM. The method, boiled down:
as §1

The subject of another experiment is FAB9. The experiment is described as above. Conditions: P. falciparum in erythrocytes, SYBR Green DNA, 72 h; series mostly up to 12.8 µM. In short, it runs like this: as §1
Setting [18] is: measured here: cell count channel max response.
The mark [19] stands for this setting: measured here: lipid channel max response.

Sequence of 3',5'-cyclic-AMP phosphodiesterase 4B (Homo sapiens) (Q07343 whole entry, looked up): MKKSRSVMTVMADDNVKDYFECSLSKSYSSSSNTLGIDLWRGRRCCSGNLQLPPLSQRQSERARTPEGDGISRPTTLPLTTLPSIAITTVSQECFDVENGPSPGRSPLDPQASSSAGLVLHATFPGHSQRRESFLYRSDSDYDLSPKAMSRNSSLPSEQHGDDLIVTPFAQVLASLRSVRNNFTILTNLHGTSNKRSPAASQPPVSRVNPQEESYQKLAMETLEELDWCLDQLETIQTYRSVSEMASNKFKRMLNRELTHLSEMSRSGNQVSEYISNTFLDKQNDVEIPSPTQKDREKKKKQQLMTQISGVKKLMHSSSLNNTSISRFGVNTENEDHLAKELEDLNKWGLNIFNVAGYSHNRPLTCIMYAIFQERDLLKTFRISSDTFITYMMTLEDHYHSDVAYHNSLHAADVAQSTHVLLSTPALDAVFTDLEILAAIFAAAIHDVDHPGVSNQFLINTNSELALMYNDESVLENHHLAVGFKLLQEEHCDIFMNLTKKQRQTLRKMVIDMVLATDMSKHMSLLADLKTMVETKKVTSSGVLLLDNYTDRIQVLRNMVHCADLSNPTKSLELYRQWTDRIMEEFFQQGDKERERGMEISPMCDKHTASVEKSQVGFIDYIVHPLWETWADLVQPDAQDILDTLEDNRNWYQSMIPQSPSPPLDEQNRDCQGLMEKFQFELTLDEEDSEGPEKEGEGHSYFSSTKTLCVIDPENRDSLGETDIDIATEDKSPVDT
Sequence of Cytochrome P450 1A2 (Homo sapiens) (P05177 whole entry, looked up): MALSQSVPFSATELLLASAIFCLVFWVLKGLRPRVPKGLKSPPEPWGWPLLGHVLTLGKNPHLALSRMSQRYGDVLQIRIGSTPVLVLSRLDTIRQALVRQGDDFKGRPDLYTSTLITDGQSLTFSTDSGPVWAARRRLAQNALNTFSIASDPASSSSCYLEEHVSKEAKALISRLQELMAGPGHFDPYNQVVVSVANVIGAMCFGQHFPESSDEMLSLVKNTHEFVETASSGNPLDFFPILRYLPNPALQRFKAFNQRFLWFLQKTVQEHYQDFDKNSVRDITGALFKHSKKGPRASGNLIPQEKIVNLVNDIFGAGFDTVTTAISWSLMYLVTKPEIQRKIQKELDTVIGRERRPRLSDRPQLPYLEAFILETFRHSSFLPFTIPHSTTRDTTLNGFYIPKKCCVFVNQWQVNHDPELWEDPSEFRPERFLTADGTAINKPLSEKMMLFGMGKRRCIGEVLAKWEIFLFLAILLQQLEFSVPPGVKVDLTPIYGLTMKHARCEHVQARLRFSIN
Sequence of Guanine nucleotide-binding protein G(i) subunit alpha-1 (Homo sapiens) (P63096 whole entry, looked up): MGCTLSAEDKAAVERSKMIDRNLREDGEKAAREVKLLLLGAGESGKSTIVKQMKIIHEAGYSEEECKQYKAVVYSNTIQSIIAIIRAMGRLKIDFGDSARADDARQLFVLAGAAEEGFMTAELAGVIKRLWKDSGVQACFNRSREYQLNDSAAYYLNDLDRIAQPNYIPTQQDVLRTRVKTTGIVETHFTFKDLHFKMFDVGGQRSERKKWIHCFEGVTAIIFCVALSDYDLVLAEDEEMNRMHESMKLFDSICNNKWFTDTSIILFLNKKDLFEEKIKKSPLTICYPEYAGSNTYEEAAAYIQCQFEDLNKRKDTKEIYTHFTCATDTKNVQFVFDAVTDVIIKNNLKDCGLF
Sequence of Ubiquitin carboxyl-terminal hydrolase 1 (Homo sapiens) (O94782 whole entry, looked up): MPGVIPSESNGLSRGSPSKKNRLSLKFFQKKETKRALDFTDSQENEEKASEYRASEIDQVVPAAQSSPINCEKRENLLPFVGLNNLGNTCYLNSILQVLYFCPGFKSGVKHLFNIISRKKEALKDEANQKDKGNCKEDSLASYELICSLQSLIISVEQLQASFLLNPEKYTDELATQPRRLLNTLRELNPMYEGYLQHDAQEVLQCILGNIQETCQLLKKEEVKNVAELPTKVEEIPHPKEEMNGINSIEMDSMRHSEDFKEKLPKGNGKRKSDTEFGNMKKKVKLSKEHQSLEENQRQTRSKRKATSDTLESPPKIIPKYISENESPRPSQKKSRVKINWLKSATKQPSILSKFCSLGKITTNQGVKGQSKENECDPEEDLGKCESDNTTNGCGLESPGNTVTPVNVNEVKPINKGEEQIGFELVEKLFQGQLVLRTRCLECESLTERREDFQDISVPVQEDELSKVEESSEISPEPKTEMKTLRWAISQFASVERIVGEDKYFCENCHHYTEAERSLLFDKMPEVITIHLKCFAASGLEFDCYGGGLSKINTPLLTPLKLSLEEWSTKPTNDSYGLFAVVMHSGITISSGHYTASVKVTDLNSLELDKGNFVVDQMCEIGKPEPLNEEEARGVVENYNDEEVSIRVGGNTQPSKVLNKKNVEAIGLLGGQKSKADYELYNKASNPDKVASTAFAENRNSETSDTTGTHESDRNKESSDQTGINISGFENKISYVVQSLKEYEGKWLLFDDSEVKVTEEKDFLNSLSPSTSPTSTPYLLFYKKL
Sequence of Pyruvate kinase PKM (Homo sapiens) (P14618 whole entry, looked up): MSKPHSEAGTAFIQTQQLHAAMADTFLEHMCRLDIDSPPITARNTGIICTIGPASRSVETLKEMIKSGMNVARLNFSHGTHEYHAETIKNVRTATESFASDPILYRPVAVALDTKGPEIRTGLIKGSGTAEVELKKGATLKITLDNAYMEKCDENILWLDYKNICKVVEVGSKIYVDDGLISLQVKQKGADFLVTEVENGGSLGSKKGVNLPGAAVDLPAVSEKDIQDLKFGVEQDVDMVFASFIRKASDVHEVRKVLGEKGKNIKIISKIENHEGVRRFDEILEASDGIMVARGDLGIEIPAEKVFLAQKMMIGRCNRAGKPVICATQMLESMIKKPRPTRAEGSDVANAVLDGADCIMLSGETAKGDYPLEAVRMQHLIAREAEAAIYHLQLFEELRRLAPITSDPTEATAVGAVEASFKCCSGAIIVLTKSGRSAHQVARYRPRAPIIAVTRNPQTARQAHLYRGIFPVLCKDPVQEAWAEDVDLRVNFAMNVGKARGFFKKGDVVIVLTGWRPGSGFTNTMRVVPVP
Sequence of ATP-dependent 6-phosphofructokinase (Trypanosoma brucei brucei) (O15648 whole entry, looked up): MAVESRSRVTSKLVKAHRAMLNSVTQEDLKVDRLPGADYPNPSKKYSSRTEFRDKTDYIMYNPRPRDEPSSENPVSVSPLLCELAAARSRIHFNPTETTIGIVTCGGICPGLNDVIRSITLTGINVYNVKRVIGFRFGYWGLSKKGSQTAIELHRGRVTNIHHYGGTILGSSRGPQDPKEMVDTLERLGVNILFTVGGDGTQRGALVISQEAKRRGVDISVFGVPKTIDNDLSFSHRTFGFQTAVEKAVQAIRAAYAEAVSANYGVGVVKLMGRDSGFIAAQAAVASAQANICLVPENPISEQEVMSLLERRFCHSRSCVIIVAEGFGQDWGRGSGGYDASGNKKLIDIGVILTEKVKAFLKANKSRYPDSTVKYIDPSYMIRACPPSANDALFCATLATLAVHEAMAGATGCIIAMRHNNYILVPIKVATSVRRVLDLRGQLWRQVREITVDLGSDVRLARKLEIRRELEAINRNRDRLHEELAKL

As to `CN1C(=O)CC[C@@H]1c1cccnc1`, the activity change, negative = inhibition is 10.4% (inactive) in experiment [1] (at 17.2 µM (top of the series)); -5.74% (inactive) in experiment [1] (at 38 µM (top of the series)); 1.15% (inactive) in experiment [3] (at 17.2 µM (top of the series)); 1.74% (inactive) in experiment [3] (at 38 µM (top of the series)); 0.0072% (inactive) in experiment [11]. Further, the Potency entry in experiment [2], in [5], in experiment [6], in experiment [7] and in [12] was “inactive” throughout. Besides, the activity, negative = inhibition is -1.06% (inactive) in [4] (at 17.2 µM (top of the series)) and 17.2% (inactive) in experiment [4] (at 38 µM (top of the series)). Also, the molecule was classed as inactive in experiment [8], in [9] and in experiment [10]. For the same molecule, the max response in experiment [11] (setting [18]) amounted to 5.39%; in [11] (setting [19]) it was 2.29%.
Consider `CCCN(CCC)C(=O)[C@@H](CCC(=O)O)NC(=O)c1ccccc1`, for which the activity change, negative = inhibition in experiment [1] (at 17.2 µM (top of the series)) was 0.378% (inactive); in experiment [1] (at 38 µM (top of the series)), -3.39% (inactive); in experiment [3] (at 17.2 µM (top of the series)), -4.73% (inactive); in [3] (at 38 µM (top of the series)) it was -3.22% (inactive); in experiment [11], 0.554% (inactive). The Potency result (in experiment [2]; in experiment [5]; in [6]; in experiment [7]; in [12]; with AS120) was “inactive” in each case. Further, the Potency entry in the experiment with CP238 and with FAB9 was “inactive” each time. Besides, the activity, negative = inhibition in [4] (at 17.2 µM (top of the series)) is -4.56% (inactive); in experiment [4] (at 38 µM (top of the series)) it was -1.87% (inactive); in experiment [17] (parasite line A), 5.79% (inactive); in [17] (parasite line B) it was 7.29% (inactive). For the same molecule, the Potency in [13] was > 46 µM (inactive) and > 20.6 µM (inactive); in experiment [14], > 46 µM (inactive) and > 20.6 µM (inactive). Moreover, the outcome in experiment [8], in experiment [9], in experiment [10], in [15] and in experiment [16] was inactive. The max response in experiment [11] (setting [18]) came to 5.84%; in experiment [11] (setting [19]) it was 4.96%.

For the origin of these results see PubChem BioAssay (NCATS).
